Experimental findings from PubChem BioAssay (NCI) are described below.

The structures appear in SMILES notation. This is part of a sample that, as a whole, favours compounds with a hit. Of some 83,000 tested, about 20% had one in any assay.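 48-hour exposure, single concentration, 96-well plates; percent growth endpoint where 0 means no net growth. Active: below 10.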 Values without a mark were called inactive. Calls of active or inactive are those of the source.

The test system of the assay is MDA-MB-468 breast. The assay is described as follows: NCI-60 one-dose screen, 48 h (100 = growth as untreated, 0 = no growth, -100 = all killed). The note with it: 10 µM unless noted.
Take `Fc1[nH]nc2ccc([C@@H]3Nc4ccc5[nH]ncc5c4[C@H]4C5CCC(C5)[C@@H]34)cc12` (stereo not given in full): the growth is 16%. On to `Cc1c(Cl)cccc1NS(=O)(=O)c1ccccc1`, for which the growth was 93.2%. The result for `COc1cc(NCCCCCN)c2ncccc2c1` reads 114%; that for `C1CCC([PH+](C2CCCCC2)C2CCCCC2[PH+](C2CCCCC2)C2CCCCC2)CC1.[Au].[CH-]1CCCCC1C1CCCC[N-]1` (stereo not given), -33.9% (active).

Regarding `Cc1[nH]c(C(=O)Nc2ccc(C(N)=O)cc2OC(C)C)c(Cl)c1Cl`, the growth was 68.4%. The result for `COc1c(-c2c3sc(=O)[nH]c3nc3c2c(=O)[nH]n3C(C)C)cc2c(c1OC)OCO2` reads 102%; that for `COc1cc(/C=C2\COc3ccc(-c4ccccc4)cc3C2=O)cc(OC)c1`, 69.3%; that for `C=C(C)[C@@H]1CCC[C@]2(C(=O)N3CCN(C)CC3)CC[C@]3(C)[C@@H](CC[C@@H]4[C@@]5(C)CC/C(=N\NC(=O)c6ccncc6)C(C)(C)[C@@H]5CC[C@]43C)[C@@H]12`, 113%.

In the case of `COc1ccc(Nc2nc(-c3cc(O)c(C)c(C)c3O)cs2)cc1`, the growth is -6.65% (active). As for `COc1ccccc1/C=N\NC(=S)Nc1ccc(F)cc1`, the growth is 72.9%. `O=C(N=c1n(-c2ccccc2)nc2n1CCN2C1=NCCN1C(=O)c1ccc(Cl)cc1)c1ccc(Cl)cc1`: the growth is 73.6%. The result for `COc1ccc(Nc2ncccc2/C=C/C(=O)c2cc(OC)c(OC)c(OC)c2)cc1` reads -62.1% (active); that for `O=c1[nH]c(=O)c2cc(Cl)cc(Cl)c2[nH]1`, 112%. Under `CCCCCCNC(=O)Oc1ccc(/C(=C(\C)c2ccc(Cl)cc2)c2ccc(OCCN(CC)CC)cc2)cc1` stands 52.4%; under `Cc1nc2c(O)cccc2cc1CO`, 95.2%. The result for `O=C(/C=C1\C=CN(CCCCO)c2ccccc21)n1ccc2ccccc21` reads 98%; that for `N#Cc1c(NC(=O)c2ccccc2C(F)(F)F)sc2c1CCC(=O)C2`, -0.286% (active). As to `Cc1ccc(NC(=O)c2ccc(CN3CCN(C)CC3)c(C(F)(F)F)c2)cc1Oc1ccc(-c2[nH]nc3ncnc(N)c23)cc1`, the growth was 117%.

`Nc1ccc(-c2nc3ccc4[nH]ncc4c3c3c2CCCC3)cc1F`: the growth is 7.24% (active). The result for `Cc1oc2nc[nH]c(=O)c2c1C(=O)/C=C/c1ccc(Cl)cc1Cl` reads 86.7%; that for `CC1=NN2C(=NC3=C(CCC/C3=C\c3ccc(Cl)cc3)C2c2ccc(Cl)cc2)S1` (stereo not given), 95.6%; that for `CCCCCCCCCCCCCC[n+]1ccc(C(N)=O)cc1`, -40.6% (active). The result for `CCCCCCCC(=O)SCC/C=C/[C@@H]1CC(=O)NCc2cc(ccn2)C2=N[C@@](C)(CS2)C(=O)N[C@@H](C(C)C)C(=O)O1` reads 12.2%; that for `CCNCCNc1cc(-c2ccc(C(F)(F)F)cc2)c(C#N)c2nc3cc(Cl)c(Cl)cc3n12`, -82% (active).

On to `CC(=O)[C@@H]1CC[C@]2(COS(=O)(=O)c3ccc(C)cc3)CC[C@]3(C)[C@H](CC[C@@H]4[C@@]5(C)CCCNC(C)(C)[C@@H]5CC[C@]43C)[C@@H]12`, for which the growth is 20.2%. Under `O=C(Nc1ccc(F)c(Cl)c1)Nc1ccc(Cl)c(Cl)c1` stands 9.54% (active). As for `c1ccc2sc(SSN3CC4CCC(CC4)C3)nc2c1`, the growth was 122%. The result for `CC(c1ccccc1)N(C)C` (stereo not given) reads 86%. Under `CN1CCN(C(=O)[C@@]2(C)CC[C@]3(C)CC[C@]4(C)C(=CC[C@@H]5[C@@]6(C)C/C(=C/c7ccncc7)C(=O)C(C)(C)[C@@H]6CC[C@]54C)[C@@H]3C2)CC1` stands 37.5%; under `COc1c(C2CC(=O)Nc3c2cnn3Cc2ccco2)cc2c(c1OC)OCO2` (stereo not given), 16.2%; under `O=c1cc(CP(=O)(O)O)c2cc(O)c(-c3ccccc3)cc2o1`, 99.1%. Under `COc1ccccc1/C=C/C1=C(C)CCC(c2ccccc2OC)C1C` (stereo not given) stands 29.7%; under `O=C(O)CCCC(=O)O`, 94.9%; under `COc1cc(/C=N/N(C)C)ccc1O`, 95.8%. As to `O=C1C=C(Nc2cccc(Br)c2)c2ccccc2C1=O`, the growth is 90.2%.

As to `COc1ccc(C(=O)NNc2nc(Cl)nc(N3CCN(C(c4ccccc4)c4ccccc4)CC3)n2)cc1`, the growth is -31.9% (active).

Take `Cc1cc(C)cc(Nc2nccc(-c3c(-c4ccc(F)cc4)ncn3C3CCNCC3)n2)c1`: the growth is -29.9% (active).

For the compound `COc1ccc2nc3cc(Cl)ccc3c(N3CCN(c4ccnc(N5CCN(C)CC5)n4)CC3)c2c1`, the growth is -51.9% (active). Under `CC1CCCC(CC(N)=O)CC1` (stereo not given) stands 97.9%; under `NC(=O)NCC1CCCCC1`, 98%.
